# Screening data: PubChem BioAssay, National Center for Advancing Translational Sciences (NCATS)
# Most compounds without a hit are left out; they make up all but 7.3% or so of the library.
# ELG1 genotox = induces genotoxicity in HEK293T cells with luciferase-tagged ELG1. hit rate 1.3% among 330,000. AID 504466. HEK293T ELG1-luciferase reporter, luminescence, 16 h. Potency, µM (highest dose often 46 µM), without a hit: top-dose activity change, positive = activation, usual class: activators; further: % of control where 0% means no effect; nearly all actives have a fitted effect of over 60% in size
#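 ELG1-luciferase HEK293T cells, 2,000/well; compound pinned in; 16 hr, 37 °C, 5% CO2; ONE-Glo, 30 min RT; luminescence on CCD imager.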
# SMN2 splice enh = increases expression of the SMN2 splice variant; HEK293 SMN2-luciferase splicing reporter, luminescence, 30-36 h; Potency, µM (series often up to 46.1 µM), inactives show at the top dose activity change, positive = activation, hits mostly activators; hit rate 2.8% among 210,000; AID 1458; further: % of control where 0% means no effect; nearly all actives have a fitted effect of over 55% in size
#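 HEK293 cells carry an SMN2 minigene-luciferase reporter in which exon 7 inclusion puts luciferase in frame. Cells were seeded at 2000 cells/well, attached for 10-12 hours, then exposed to compounds for 30-36 hours at 37C before ONE-Glo luminescence.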
# NPC1 prom act = activates the NPC1 promoter; Potency, µM (series often up to 9.22 µM), for the others: top-dose activation, actives largely listed as activators; AID 485313; Huh7 NPC1 promoter luciferase reporter, 24 h; hit rate 2.4% among 320,000; further: % of control where 0% means no effect; nearly all actives have a fitted effect of over 60% in size
#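 Compounds in DMSO were transferred onto Huh7 NPC1-luciferase reporter cells pre-incubated 2 h; after 24 h at 37 °C, Amplite reagent was dispensed and luminescence recorded 10 min later.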
# KinaseGlo FLuc = Kinase-Glo luciferase inhibition (counter-screen); hit rate 0.28% among 200,000; Kinase-Glo luciferase, ATP luminescence, 8 min; Potency, µM (series often up to 38.3 µM), inactives show at the top dose activity change, negative = inhibition, actives largely listed as inhibitors; further: on the % scale 0 is the no-effect control and ±100 the full control effect; nearly all actives have a fitted effect of over 60% in size
#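 Compound is pinned into ATP-containing buffer (10 uM ATP, imidazole pH 7.2, 7 mM MgCl2). Kinase-Glo luciferase reagent is then added. Light output is recorded following an 8-min room-temperature incubation.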
# Rab9 prom act = activators of Rab9 promoter. Huh7 Rab9 promoter-luciferase reporter, luminescence, 24 h. Potency, µM (series often up to 9.22 µM), inactives show top-dose activation, negative = inhibition, hits mostly activators. hit rate 2.8% among 320,000. AID 485297; further: % of control where 0% means no effect; nearly all actives have a fitted effect of over 60% in size
#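 Rab9 promoter-driven luciferase in stably transfected Huh7 cells; 1500 cells/well rested 2 h, exposed to compound in DMSO for 24 h at 37 °C, 5% CO2. Luminescence read 10 min after adding luciferase reagent at ambient temperature.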
# FLuc modulator = firefly luciferase modulation, counter-screen for miR-21 project | Potency, µM (highest dose often 57.5 µM), without a hit: at the highest dose activity change, negative = inhibition, hits mostly inhibitors | P08659 | purified FLuc, Km substrates, luminescence inhibition | hit rate 6.9% among 360,000;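 further: plate controls were vehicle for no effect and reference inhibitor for full effect; nearly all actives have a fitted effect of over 55% in size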
# Target sequence (P08659 whole entry, looked up): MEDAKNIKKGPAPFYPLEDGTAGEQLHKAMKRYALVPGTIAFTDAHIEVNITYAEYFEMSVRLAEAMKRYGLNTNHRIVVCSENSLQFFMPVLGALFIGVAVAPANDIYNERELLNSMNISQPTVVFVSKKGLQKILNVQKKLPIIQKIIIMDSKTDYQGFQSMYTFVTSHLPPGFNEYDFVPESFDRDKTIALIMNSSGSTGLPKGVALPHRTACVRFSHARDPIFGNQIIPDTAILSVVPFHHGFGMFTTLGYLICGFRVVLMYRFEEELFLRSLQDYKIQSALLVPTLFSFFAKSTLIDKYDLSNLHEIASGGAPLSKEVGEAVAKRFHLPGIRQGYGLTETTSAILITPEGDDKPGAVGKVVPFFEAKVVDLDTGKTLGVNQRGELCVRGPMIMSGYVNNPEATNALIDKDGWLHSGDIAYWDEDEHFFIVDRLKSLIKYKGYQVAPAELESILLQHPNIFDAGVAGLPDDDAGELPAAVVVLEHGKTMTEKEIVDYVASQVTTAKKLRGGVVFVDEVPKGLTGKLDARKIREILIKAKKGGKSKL
#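 Purified P. pyralis luciferase (10nM final) with 10uM D-luciferin and 10uM ATP (Km levels) in 50mM Tris acetate pH 7.5, 10mM Mg acetate, 0.01% Tween-20, 0.05% BSA; qHTS 6-point titration, ~60 µM downward; luminescence read.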
# * = called active by the depositor; u = inconclusive; x = no result given; [ ] = another dose, or the depositor's remark. The call rests on the fitted dose curve; in most records, active means well fitted curve in the direction sought with a large enough effect; inconclusive means small, poorly fitted or top-dose-only effect, or another doubt; inactive means no such curve, though single readings can be large; an effect the other way counts as inactive or inconclusive. Potency means the concentration at half of the fitted maximal effect.
SMILES,ELG1 genotox,SMN2 splice enh,NPC1 prom act,KinaseGlo FLuc,Rab9 prom act,FLuc modulator
Cc1ccc2nc(-c3cccc(N)c3)oc2c1,1.64µM*,u,0.891µM*,-25.5%,3.55µM*,0.213µM*
COc1ccc2nc(N3CCN(C(=O)c4ccco4)CC3)sc2c1,x,x,x,x,x,26.9µM*
O=C(Cn1cnc2c(oc3nc4c(cc32)CCCC4)c1=O)Nc1ccccc1,7.7%,x,0.2%,x,0.5%,4.2%
CC(C)(C)c1ccc(C(=O)Nc2ccccc2NC(=O)c2ccco2)cc1,-2.6%,-12.7%,-0.6%,-1.1%,-1.8%,19µM*
Cc1cc(C)n2nc(-c3ccc(F)cc3)nc2n1,u,u,3.98µM*,-17.6%,u,16.9µM*
O=C(COc1ccc(F)cc1)Nc1ccc2nc(SCC(=O)N3CCCC3)sc2c1,x,x,x,x,x,-11.4%
COc1ccc(/C=C2/CC/C(=C\c3ccc(OC)c(OC)c3OC)C2=O)c(OC)c1OC,9.6%,-27.3%,-4.6%,2.5%,-2.9%,5.4%
CC(=O)c1cccc(NC(=O)c2ccc3c(c2)CCCC3)c1,13.6%[9.26 µM],x,2.51µM*,x,3.98µM*,1.35µM*
CCOc1ccc(NC(=O)c2nccnc2CO)cc1,u,8.91µM*,1.41µM*,7.94µM*,2.82µM*,9.53µM*
Oc1ccc(-c2csc(-c3cccnc3)n2)cc1O,u,x,20.5%,x,-15.4%,16.9µM*
ClC(=C\c1ccccc1)/C=N/N1CCN(c2ccccn2)CC1,9.2µM*,14.1µM*,3.16µM*,-4.0%,u,u
O=C(NNC(=O)c1ccc([N+](=O)[O-])cc1)c1ccc(NS(=O)(=O)c2cccs2)cc1,0.9%,x,x,x,x,x
O=C(NCc1ccccn1)Nc1ccccc1,u,x,u,-28.2%,1.58µM*,13.5µM*
COc1cc(/C=N\Nc2nc3ccccc3[nH]2)cc(OC)c1OC,-2.2%,-23.5%,-2.5%,-20.3%,-6.2%,10.7µM*
Cc1ccc(NC(=O)COc2ccc3oc4c(c3c2)CCCC4)nc1,3.2%,-0.4%,0.1%,-4.9%,-1.1%,9.8%[2.3 µM]
O=C(Nc1cc(C(F)(F)F)ccc1N1CCOCC1)c1c(F)c(F)c(F)c(F)c1F,-0.1%,7.9%,5.8%,0.5%,-3.5%,0.6%
CCOc1ccc(C(=O)NCC(=O)OCC(=O)N2CCC(C)CC2)cc1,0.1%,-14.1%,0.0%,-3.8%,-1.5%,-18.2%
O=C1c2ccccc2CN2C(=O)c3ccccc3CN12,8.1%,x,-4.5%,x,10.8%,-2.4%
Cn1c(SCC(=O)Nc2ccccc2C(F)(F)F)nc2c(c1=O)SCC2,-4.8%,x,-4.2%,x,-13.9%,1.9%
O=C(Nc1ccc2c(c1)OCCO2)c1cc2ccccc2o1,u,1.26µM*,0.891µM*,-22.5%,0.447µM*,1.07µM*
COc1ccccc1N1CCN(CC(=O)Nc2nccs2)CC1,-3.7%,x,-2.3%,x,-5.5%,-0.7%
CCOC(=O)Nc1ccc2nc(N3CCCCCC3)sc2c1,10.3µM*,x,u,x,u,7.57µM*
NC(=O)C1CCN(C(=O)COc2ccc3ccc(=O)oc3c2)CC1,-1.6%,x,0.8%,x,-0.1%,-1.1%
NC(=O)CSc1nnc(NC(=O)C23CC4CC(CC(C4)C2)C3)s1,16.5%,x,u,x,10.9%,u
CCCCOc1ncnc2c1[nH]c1ccc(OCC)cc12,-1.0%,-19.5%,-2.2%,-6.1%,-16.0%,-2.5%
SMILES,ELG1 genotox,SMN2 splice enh,NPC1 prom act,KinaseGlo FLuc,Rab9 prom act,FLuc modulator
CC(C)(C)C1CCc2c(C(=O)N/N=C/c3cccs3)csc2C1 (stereo not drawn),9.4%,14.1µM*,u,5.2%,u,5.36µM*
CCC[N+](CC#Cc1ccccc1)(CCC)CC(=O)OC,-1.1%,3.4%,-4.5%,-0.8%,-3.9%,1.8%
CCCSC1=N/C(=C\c2ccc([N+](=O)[O-])o2)C(=O)S1,0.1%,-0.8%,-0.1%,-6.5%,-2.2%,u
Cc1ccc2nc(-c3ccc(O)cc3)oc2c1,u,x,2.51µM*,x,u,0.953µM*
O=C(CSCc1cc(=O)[nH][nH]1)Nc1ccc(F)cc1,0.6%,x,-1.8%,x,-4.8%,-5.1%
S=c1[nH]c2cc3ccccc3cc2[nH]1,u,x,13.7%,x,3.4%,4.78µM*
CCCCC(=O)N1CCN(c2nc3ccc(F)cc3s2)CC1,-5.3%,x,0.562µM*,x,0.501µM*,6.01µM*
CCCn1c(N)c(N(CCOC)C(=O)CSc2cc(C)c3cccc(C)c3n2)c(=O)[nH]c1=O,4.3%,x,1.1%,x,-3.2%,x
CCN(CC)CC(=O)Nc1ccc2c(c1)Nc1ccccc1CC2,0.0%,-1.5%,18.0%,0.3%,u,12µM*
CCCCC(NC(=O)Cc1c(C)c2cc3c4c(oc3cc2oc1=O)CCCC4)C(=O)O (stereo not drawn),1.5%,x,-1.3%,x,5.6%,19µM*
Cc1ccc(-n2ncc3c(N4CCN(C)CC4)ncnc32)cc1C,x,x,x,x,x,4.26µM*
CC(=O)c1ccc(NC(=O)c2ccc3nc(C)sc3c2)cc1,u,x,2µM*,x,2.82µM*,u
COCCCNC(=S)NC(=O)c1ccc(C)cc1,u,14.1µM*,u,-0.7%,u,13.5µM*
Cc1nc2ccccc2nc1OCc1ccccc1,4.8%,-19.5%,-0.8%,-0.2%,1.5%,u
O=C(Nc1ccc(F)c(Cl)c1)c1ccc2c(=O)n3c(nc2c1)CCCCC3,-9.2%,x,3.16µM*,x,1.78µM*,6.75µM*
Cc1ccnc(NC(=O)c2ccc(C(=O)c3ccccc3)cc2)c1,u,x,3.55µM*,x,2µM*,0.953µM*
CC1CCCC(NC(=O)COC(=O)c2ccc(Br)o2)C1C (stereo not drawn),0.1%,x,x,x,x,x
